# Source: PubChem BioAssay (several laboratories)
# Sampled rows, rich in hits. Any-hit rate of the full collection: about 4.5%.
# aSyn UTR inh: 5' untranslated region of α-synuclein, MLPCN primary screen; alpha-synuclein 5'UTR reporter, inhibitor activity; inhibition, % (tested at 7.5 µM); 300,000 tested, 0.82% active; AID 1813; in the data active = inhibition above about 60%;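 note: H4 neuroglioblastoma cells stably carrying SNCA 5'UTR luciferase fusion; 0% = DMSO wells and 100% = positive control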
# 697 NFkB inh: inhibitors of the PMA/ionomycin-induced NF-kB reporter in 697 B cells. 697 B-cell NF-kB luciferase reporter, 16 h. inhibition, % at 4 µM. 330,000 tested, 0.33% active; in the data active = inhibition above about 35%
# Jurkat NFkB inh: inhibitors of the PMA/ionomycin-induced NF-kB reporter in Jurkat cells; PMA/ionomycin-induced NF-kB luciferase reporter, luminescence; inhibition, % at 4 µM; 330,000 tested, 0.53% active; AID 435003; in the data active = inhibition above about 50%
# Gli-Sufu block: Gli-Sufu pathway antagonism; Sufu-KO-LIGHT fibroblasts, Gli luciferase reporter luminescence; inhibition, % at 5 µM; 340,000 tested, 0.74% active; AID 588413;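 active = inhibition above about 55%, limit read from the data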;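 note: 0% = DMSO-treated cells and 100% = wells with medium but no cells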
# CSC inhib: cancer stem cell inhibition | cancer stem cell-like cells viability, luminescence | inhibition, % at 7.5 µM | 300,000 tested, 1.1% active; in the data active = inhibition above about 75%; tested in HMLE shEcad cells
# Mdm2-MdmX inh: disrupts the human Mdm2-MdmX interaction. O15151+Q00987. SaOS-2 split-luciferase Mdm2/MdmX complementation, luminescence. inhibition, % at 8 µM. 330,000 tested, 3% active;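 active = inhibition of at least 50% at 8 µM in the primary screen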
# Target sequence (O15151 whole entry, looked up): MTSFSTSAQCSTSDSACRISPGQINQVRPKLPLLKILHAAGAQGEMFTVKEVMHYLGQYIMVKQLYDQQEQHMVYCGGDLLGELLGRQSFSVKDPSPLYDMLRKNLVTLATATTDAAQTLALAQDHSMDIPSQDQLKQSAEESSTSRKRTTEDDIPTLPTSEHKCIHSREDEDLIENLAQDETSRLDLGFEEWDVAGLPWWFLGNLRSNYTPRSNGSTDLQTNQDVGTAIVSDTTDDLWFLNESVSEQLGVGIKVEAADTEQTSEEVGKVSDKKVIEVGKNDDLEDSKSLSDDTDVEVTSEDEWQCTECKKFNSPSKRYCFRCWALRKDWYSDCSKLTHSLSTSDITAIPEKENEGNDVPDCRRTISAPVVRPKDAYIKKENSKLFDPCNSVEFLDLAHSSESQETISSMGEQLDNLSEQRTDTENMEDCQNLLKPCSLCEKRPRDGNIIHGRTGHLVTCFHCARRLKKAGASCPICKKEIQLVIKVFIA
# Target sequence (Q00987 whole entry, looked up): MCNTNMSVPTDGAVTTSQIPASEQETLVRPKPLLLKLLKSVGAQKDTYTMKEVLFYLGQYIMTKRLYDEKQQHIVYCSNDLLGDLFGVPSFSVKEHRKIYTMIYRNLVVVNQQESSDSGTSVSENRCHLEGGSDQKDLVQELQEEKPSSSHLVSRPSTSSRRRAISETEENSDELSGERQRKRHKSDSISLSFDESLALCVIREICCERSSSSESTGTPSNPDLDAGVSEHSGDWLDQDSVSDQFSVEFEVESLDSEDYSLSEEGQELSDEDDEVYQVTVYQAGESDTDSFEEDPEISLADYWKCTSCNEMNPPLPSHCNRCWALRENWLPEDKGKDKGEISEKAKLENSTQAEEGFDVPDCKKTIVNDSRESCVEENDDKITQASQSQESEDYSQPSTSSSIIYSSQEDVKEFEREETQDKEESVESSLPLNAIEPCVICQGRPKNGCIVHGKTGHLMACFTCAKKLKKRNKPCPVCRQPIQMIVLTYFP
# Gli antag conf: Gli-SUFU antagonism confirmation, single concentration. shares compounds with Gli-Sufu block. Sufu-KO-LIGHT cells, Gli luciferase reporter, luminescence. inhibition, % at 5 µM. 2,500 tested, 40% active. AID 602428;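 active = mean inhibition at 5 µM reaching about 45%, limit read from the data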;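 note: plate controls were DMSO-treated cells for no effect and wells lacking cells for full effect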
# SufuKO cytotox: cytotoxicity counter-screen for Gli-SUFU antagonists. shares compounds with Gli-Sufu block. Sufu-KO-LIGHT cells cytotoxicity, ATP luminescence. cytotoxicity, % at 5 µM. 2,500 tested, 32% active;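 active = mean cytotoxicity at 5 µM above about 25%, limit read from the data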;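 note: cells exposed to compound overnight for roughly 16 to 18 hours; plate controls were DMSO wells with cells for no effect and medium without cells for full effect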
# Wnt3a cs: counter-screen for Gli-SUFU antagonists: Wnt3a reporter inhibition; inhibition, % at 6.25 µM; Wnt-LIGHT cells, Wnt3a-driven luciferase reporter, luminescence; 2,500 tested, 20% active; shares compounds with Gli-Sufu block;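 active = mean inhibition above about 25%, limit read from the data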
# * hit, by the source's call; ? = inconclusive; . = not tested or not shown.
SMILES,aSyn UTR inh,697 NFkB inh,Jurkat NFkB inh,Gli-Sufu block,CSC inhib,Mdm2-MdmX inh,Gli antag conf,SufuKO cytotox,Wnt3a cs
COc1ccc(C2=Nn3c(nnc3-c3ccccn3)SC2)cc1OC,?,-9.6,19.0,3.3,-16.7,35.0,.,.,.
CCC(=O)c1ccc(OCC(O)Cn2c(C)nc3ccccc32)cc1 (centres undefined),.,-35.4,29.1,51.2,11.5,25.8,51.9*,22.5,-12.3
O=C(c1ccc(=O)[nH]c1)N1CCN(S(=O)(=O)c2ccc(Cl)cc2)CC1,3.4,17.6,0.2,54.2,-5.9,-1.3,21.5,-8.0,7.3
Cc1nnc(NCc2ccncc2)c2ccccc12,-30.9,1.6,4.6,51.0,-2.5,21.5,21.9,19.4,-5.4
COc1ccc(NS(=O)(=O)c2ccc3c(c2)OCCO3)cc1OC,-0.2,-16.5,25.3,65.9*,-2.8,21.0,59.8*,29.0*,30.4*
O=C(CSc1cccc[n+]1[O-])CSc1cccc[n+]1[O-],9.9,-0.1,-15.1,56.2*,6.6,12.2,15.4,9.7,0.5
CCN1/C(=C\C(=S)Nc2ccccc2)Sc2ccccc21,-143.6,-15.1,-15.4,53.8,17.4,-62.6,55.4*,13.2,-27.3
CC(C)(C)[C@H]1COC(=O)[C@H](NC(=O)OCC2c3ccccc3-c3ccccc32)C/C=C\C[C@@H](CC(=O)N[C@@H](CO)Cc2ccccc2)C(=O)N1,.,-1.0,12.9,57.1*,.,23.4,50.6*,20.0,-31.6
CCN1C(=O)CCN(C2CCCC2)c2nc(Nc3ccc(C(=O)NC4CCN(C)CC4)cc3OC)ncc21,.,.,.,71.5*,.,.,60.4*,23.9,-87.4
Cc1ccc2cccnc2c1N,4.3,-9.3,-14.9,8.1,-8.1,4.7,.,.,.
COc1ccc(-n2cc(-c3ccc(OC(F)F)cc3)[n+]3c2CCCCC3)cc1,15.5,-15.6,4.6,81.4*,-9.4,-32.4,82.9*,32.6*,9.0
CC(C)CC(OC(=O)c1ccc(Cl)nc1)C(=O)NC1CCCC1 (centres undefined),-8.6,9.1,-2.1,55.8*,-5.4,8.6,15.9,8.6,50.1*
COc1ccccc1NC(=O)Nc1ccc(Cc2ccncc2)cc1,-5.9,0.5,-1.5,50.3,40.4,-19.8,14.9,6.9,-37.9
COc1ccc(C(=O)CC(=O)C(=O)Nc2ccccc2Cl)cc1,-20.5,.,.,6.3,5.4,.,.,.,.
Cc1cc(=O)oc2cc(OCC3CC(c4ccc(Cl)cc4)=NO3)ccc12 (centres undefined),29.0,14.6,11.7,1.0,37.2,27.1,.,.,.
Cc1ccc(OCCC(=O)N2CCN(c3ccc(O)cc3)CC2)cc1,20.8,-39.6,-18.8,54.2,55.8,-4.0,35.4,14.7,0.0
CNn1cnc2ccsc2c1=O,0.6,-1.4,-4.6,-3.6,-17.7,22.5,.,.,.
O=C(CN(Cc1cccs1)C(=O)CSc1nnc(COc2ccccc2)o1)NC1CCCCC1,-8.6,-10.9,-11.8,3.1,12.6,8.7,.,.,.
CN(C)S(=O)(=O)NCCNc1ccc(C(F)(F)F)cc1[N+](=O)[O-],-5.7,1.1,-2.3,97.8*,-4.0,-19.1,3.2,21.8,-85.7
COc1cc(OC)c2c(-c3cccc(-c4ccc(C(F)(F)F)cc4)c3)cc(=O)oc2c1,.,-24.1,.,-8.2,.,44.5,.,.,.
O=C(CSc1nnnn1-c1ccccc1)Nc1nsc(-c2ccc(Cl)cc2)n1,-33.1,10.9,-3.2,-6.8,-11.6,11.0,.,.,.
N#CCCN(C(=S)NC(=O)C1CCCCC1)c1ccccc1F,.,8.9,0.6,2.2,-16.2,6.7,.,.,.
CN(C)n1cnc2ccsc2c1=O,-4.0,25.5,13.1,-2.5,-12.8,-1.7,.,.,.
CCOC(=O)c1[nH]c2ccccc2c1NC(=O)CC(C)C,1.7,-11.0,-16.9,53.6,-9.8,7.7,22.6,8.8,-19.5
COc1ccc(S(=O)(=O)Nc2c(C)ccc3nsnc23)cc1OC,0.0,27.5,-12.2,0.8,-13.5,16.8,.,.,.
SMILES,aSyn UTR inh,697 NFkB inh,Jurkat NFkB inh,Gli-Sufu block,CSC inhib,Mdm2-MdmX inh,Gli antag conf,SufuKO cytotox,Wnt3a cs
COc1ccc(-c2cc3cc(OC)c(OC)cc3cn2)cc1,.,-26.9,4.4,-29.9,.,-9.8,.,.,.
CCN1CCN(C(=O)C2CCCN(c3ncnc4c3nc3n4CCCCC3)C2)CC1 (centres undefined),3.8,1.5,-9.9,50.2,7.8,12.9,11.9,-0.8,2.9
O=C(O)CN1C(=O)/C(=C2\C(=O)N(Cc3ccccc3Cl)c3ccccc32)SC1=S,7.8,.,.,57.4*,4.0,.,11.1,6.6,20.2
Nc1c(Cl)ncnc1NCC(O)CO (centres undefined),.,16.4,-5.0,5.6,-3.0,18.3,.,.,.
O=C(CSc1nnc(-c2ccccc2)o1)N1CCCCC1,-74.3,-63.3,-71.4,-39.3,-4.8,-22.4,.,.,.
NCC(c1ccccc1Cl)c1c[nH]c2ccccc12 (centres undefined),5.7,-2.3,0.1,12.3,12.8,41.3,.,.,.
O=C(COC(=O)c1cccnc1Nc1ccccc1F)NCCN1C(=O)CSC1=O,32.5,23.8,-1.8,50.5,3.6,11.6,20.4,-2.5,-30.8
COCCn1c(=NC(=O)/C=C/c2ccccc2)sc2cc(NC(C)=O)ccc21,-8.8,29.5,3.1,4.8,23.2,16.3,.,.,.
O=C(COc1ccc(Br)cc1)NCCCNC(=O)c1cccnc1,4.5,-47.7,4.7,58.7*,-18.4,27.0,25.7,-1.3,-9.8
CCOC(=O)c1c(C)[nH]c(C(C)=NNC(=O)c2cccs2)c1C,.,-106.2,10.7,-67.6,-4.9,-93.9,.,.,.
CC(C)(C)n1nnnc1C(c1ccc(Cl)cc1)N(Cc1cccnc1)Cc1ccco1 (centres undefined),5.1,-17.4,1.3,35.8,-1.0,23.4,.,.,.
COc1ccc2c(c1)c(C)cc[n+]2Cc1ccccc1,-7.1,-17.4,9.4,65.1*,-5.5,10.2,66.6*,21.6,23.2
Brc1ccc(-c2csc(N3CCCCCC3)n2)cc1,-10.1,18.6,-20.6,50.7,23.9,-46.2,59.0*,1.0,27.2*
O=C(CSc1nc2ccccc2c(=O)n1CCCC(=O)N1CCCC1)NCc1ccco1,17.8,22.7,4.9,6.5,-6.9,18.4,.,.,.
CN(C)c1ccc(/C=N/NC(=O)C[n+]2ccccc2)cc1,-7.4,-3.6,-9.7,52.6,-9.4,14.5,9.7,5.7,-13.9
